# Source: paper PMC11006913
# Numbering of substitutions follows the chain as printed.
# Target: T1, PAX4 (Homo sapiens, UniProt O43316 9-242)
# T1 sequence: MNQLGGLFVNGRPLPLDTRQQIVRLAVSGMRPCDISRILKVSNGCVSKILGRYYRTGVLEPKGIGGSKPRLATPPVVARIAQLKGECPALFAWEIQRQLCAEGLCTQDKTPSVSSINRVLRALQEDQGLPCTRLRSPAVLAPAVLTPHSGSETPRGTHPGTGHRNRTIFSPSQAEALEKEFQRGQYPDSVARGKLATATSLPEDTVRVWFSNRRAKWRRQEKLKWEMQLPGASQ
# Test: PBM; 200 nM protein, PBS
# Conditions: dsDNA, one strand shown
row,Sequence,binding signal
1,CCACGTTA,"10.7 upbm affinity estimate (log intensity, higher = more binding, comparable within an allelic series)"
2,AAAACCAT,"10.5 upbm affinity estimate (log intensity, higher = more binding, comparable within an allelic series)"
3,GAATTGAA,"10.6 upbm affinity estimate (log intensity, higher = more binding, comparable within an allelic series)"
4,ACTGATGC,"10.6 upbm affinity estimate (log intensity, higher = more binding, comparable within an allelic series)"
5,CCAATCAG,"10.5 upbm affinity estimate (log intensity, higher = more binding, comparable within an allelic series)"
6,TTAGTCAA,"10.9 upbm affinity estimate (log intensity, higher = more binding, comparable within an allelic series)"
7,ACTAACTA,"10.8 upbm affinity estimate (log intensity, higher = more binding, comparable within an allelic series)"
8,AATTGCGA,"10.7 upbm affinity estimate (log intensity, higher = more binding, comparable within an allelic series)"
9,CGTTATGC,"10.3 upbm affinity estimate (log intensity, higher = more binding, comparable within an allelic series)"
10,GTTAACCA,"10.5 upbm affinity estimate (log intensity, higher = more binding, comparable within an allelic series)"
11,AATAACGG,"10.8 upbm affinity estimate (log intensity, higher = more binding, comparable within an allelic series)"
12,ATTTTGGA,"10.5 upbm affinity estimate (log intensity, higher = more binding, comparable within an allelic series)"

# Target: T2, SIX6 (Homo sapiens, UniProt O95475 114-200, L167M)
# T2 sequence: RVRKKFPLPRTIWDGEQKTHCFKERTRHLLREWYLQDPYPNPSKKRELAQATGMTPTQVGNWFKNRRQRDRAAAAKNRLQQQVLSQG
# Test: PBM; 200 nM protein, PBS
# Conditions: dsDNA, one strand shown
row,Sequence,binding signal
1,ATCTATAC,"10.7 upbm affinity estimate (log intensity, higher = more binding, comparable within an allelic series)"
2,CGGATATA,"10.8 upbm affinity estimate (log intensity, higher = more binding, comparable within an allelic series)"
3,ACCGATAC,"10.2 upbm affinity estimate (log intensity, higher = more binding, comparable within an allelic series)"
4,ATATACTC,"10.7 upbm affinity estimate (log intensity, higher = more binding, comparable within an allelic series)"
5,GGGATATA,"10.8 upbm affinity estimate (log intensity, higher = more binding, comparable within an allelic series)"
6,CATATCGA,"10.2 upbm affinity estimate (log intensity, higher = more binding, comparable within an allelic series)"
7,GAGATATA,"10.8 upbm affinity estimate (log intensity, higher = more binding, comparable within an allelic series)"
8,CGTATCAG,"10.2 upbm affinity estimate (log intensity, higher = more binding, comparable within an allelic series)"
9,ATATACCA,"10.7 upbm affinity estimate (log intensity, higher = more binding, comparable within an allelic series)"
10,CACGTATC,"10.2 upbm affinity estimate (log intensity, higher = more binding, comparable within an allelic series)"
11,CCATATCG,"10.1 upbm affinity estimate (log intensity, higher = more binding, comparable within an allelic series)"
12,ATATACCC,"11.1 upbm affinity estimate (log intensity, higher = more binding, comparable within an allelic series)"
13,GGGGTATA,"10.7 upbm affinity estimate (log intensity, higher = more binding, comparable within an allelic series)"
14,CGTATCGC,"10 upbm affinity estimate (log intensity, higher = more binding, comparable within an allelic series)"
15,CCGTATCG,"9.97 upbm affinity estimate (log intensity, higher = more binding, comparable within an allelic series)"
16,CGACACCA,"9.52 upbm affinity estimate (log intensity, higher = more binding, comparable within an allelic series)"
17,GTATCGAA,"10.2 upbm affinity estimate (log intensity, higher = more binding, comparable within an allelic series)"
18,GTATCGAC,"9.96 upbm affinity estimate (log intensity, higher = more binding, comparable within an allelic series)"
19,GTATCGGA,"10.1 upbm affinity estimate (log intensity, higher = more binding, comparable within an allelic series)"
20,GGCGATAC,"10.1 upbm affinity estimate (log intensity, higher = more binding, comparable within an allelic series)"
21,AGGTATAT,"10.8 upbm affinity estimate (log intensity, higher = more binding, comparable within an allelic series)"
22,CGTATCGA,"10 upbm affinity estimate (log intensity, higher = more binding, comparable within an allelic series)"
23,GGGGGATA,"10.8 upbm affinity estimate (log intensity, higher = more binding, comparable within an allelic series)"
24,GGTATCGA,"10.4 upbm affinity estimate (log intensity, higher = more binding, comparable within an allelic series)"
25,AATATACC,"10.9 upbm affinity estimate (log intensity, higher = more binding, comparable within an allelic series)"
26,TATATCCA,"10.7 upbm affinity estimate (log intensity, higher = more binding, comparable within an allelic series)"

# Target: T3, SIX6 (Homo sapiens, UniProt O95475 114-200, L143I)
# T3 sequence: T2 sequence with L30I, M54L
# Test: PBM; 200 nM protein, PBS
# Conditions: dsDNA, one strand shown
row,Sequence,binding signal
1,ATCTATAC,"10.4 upbm affinity estimate (log intensity, higher = more binding, comparable within an allelic series)"
2,ATATACTC,"10.4 upbm affinity estimate (log intensity, higher = more binding, comparable within an allelic series)"
3,ATATACCC,"10.4 upbm affinity estimate (log intensity, higher = more binding, comparable within an allelic series)"

# Target: T4, PAX4 (Homo sapiens, UniProt O43316 9-242, F177V)
# T4 sequence: T1 sequence with F169V
# Test: PBM; 200 nM protein, PBS
# Conditions: dsDNA, one strand shown
row,Sequence,binding signal
1,CCACGTTA,"10.1 upbm affinity estimate (log intensity, higher = more binding, comparable within an allelic series)"
2,GAATTGAA,"10.1 upbm affinity estimate (log intensity, higher = more binding, comparable within an allelic series)"
3,ACTGATGC,"9.94 upbm affinity estimate (log intensity, higher = more binding, comparable within an allelic series)"
4,CCAATCAG,"9.65 upbm affinity estimate (log intensity, higher = more binding, comparable within an allelic series)"
5,TTAGTCAA,"10.1 upbm affinity estimate (log intensity, higher = more binding, comparable within an allelic series)"
6,ACTAACTA,"10.1 upbm affinity estimate (log intensity, higher = more binding, comparable within an allelic series)"
7,AATTGCGA,"9.91 upbm affinity estimate (log intensity, higher = more binding, comparable within an allelic series)"
8,GTTAACCA,"9.85 upbm affinity estimate (log intensity, higher = more binding, comparable within an allelic series)"
9,AATAACGG,"10 upbm affinity estimate (log intensity, higher = more binding, comparable within an allelic series)"

# Target: T5, PAX4 (Homo sapiens, UniProt O43316 9-242, F177Y)
# T5 sequence: T1 sequence with F169Y
# Test: PBM; 200 nM protein, PBS
# Conditions: dsDNA, one strand shown
row,Sequence,binding signal
1,ATCTATAC,"10.4 upbm affinity estimate (log intensity, higher = more binding, comparable within an allelic series)"
2,CCACGTTA,"10.1 upbm affinity estimate (log intensity, higher = more binding, comparable within an allelic series)"
3,AAAACCAT,"9.98 upbm affinity estimate (log intensity, higher = more binding, comparable within an allelic series)"
4,ACTGATGC,"10 upbm affinity estimate (log intensity, higher = more binding, comparable within an allelic series)"
5,CCAATCAG,"9.83 upbm affinity estimate (log intensity, higher = more binding, comparable within an allelic series)"
6,TTAGTCAA,"10.2 upbm affinity estimate (log intensity, higher = more binding, comparable within an allelic series)"
7,ACTAACTA,"10.1 upbm affinity estimate (log intensity, higher = more binding, comparable within an allelic series)"
8,AATTGCGA,"10 upbm affinity estimate (log intensity, higher = more binding, comparable within an allelic series)"
9,GTTAACCA,"9.89 upbm affinity estimate (log intensity, higher = more binding, comparable within an allelic series)"
10,AATAACGG,"10.1 upbm affinity estimate (log intensity, higher = more binding, comparable within an allelic series)"
11,ATTTTGGA,"10 upbm affinity estimate (log intensity, higher = more binding, comparable within an allelic series)"

# Target: T6, PAX4 (Homo sapiens, UniProt O43316 9-242, R227W)
# T6 sequence: T1 sequence with R219W
# Test: PBM; 200 nM protein, PBS
# Conditions: dsDNA, one strand shown
row,Sequence,binding signal
1,CCACGTTA,"10.2 upbm affinity estimate (log intensity, higher = more binding, comparable within an allelic series)"
2,AAAACCAT,"10.1 upbm affinity estimate (log intensity, higher = more binding, comparable within an allelic series)"
3,GAATTGAA,"10.1 upbm affinity estimate (log intensity, higher = more binding, comparable within an allelic series)"
4,ACTGATGC,"10 upbm affinity estimate (log intensity, higher = more binding, comparable within an allelic series)"
5,CCAATCAG,"9.74 upbm affinity estimate (log intensity, higher = more binding, comparable within an allelic series)"
6,TTAGTCAA,"10.2 upbm affinity estimate (log intensity, higher = more binding, comparable within an allelic series)"
7,ACTAACTA,"10.2 upbm affinity estimate (log intensity, higher = more binding, comparable within an allelic series)"
8,AATTGCGA,"10.1 upbm affinity estimate (log intensity, higher = more binding, comparable within an allelic series)"
9,CGTTATGC,"9.97 upbm affinity estimate (log intensity, higher = more binding, comparable within an allelic series)"
10,GTTAACCA,"9.96 upbm affinity estimate (log intensity, higher = more binding, comparable within an allelic series)"
11,AATAACGG,"10.1 upbm affinity estimate (log intensity, higher = more binding, comparable within an allelic series)"
